# Experimental data: the supplement of paper PMC8728848
# The entries come from a sample that favours the strongest signals as a whole.
# Experiments:
# Assay in all cases: glycan array binding signal (z-score within array); higher = stronger binding
# Settings in all cases: glycan notation: IUPAC condensed, linker removed
# [1] = biological target: Fuc(a1-2)Gal(b1-4)GlcNAc(b1-2)Man
# Outline: (§1)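 The binding signal is a Z-score computed within each array and averaged over linkers. Arrays of the same protein sequence at different concentrations or buffers were also averaged together. Data originate from 3228 arrays in the Consortium for Functional Glycomics database, kept only where the protein sequence was available.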
# [2] = biological target: Fuc(a1-2)Gal(b1-4)GlcNAc(b1-2)Man(a1-3)[Fuc(a1-2)Gal(b1-4)GlcNAc(b1-2)Man(a1-6)]Man(b1-4)GlcNAc(b1-4)GlcNAc
# Outline: as §1
# [3] = biological target: Fuc(a1-2)[Gal(a1-3)]Gal(b1-4)GlcNAc(b1-3)GalNAc
# Outline: as §1
# [4] = biological target: Fuc(a1-2)[Gal(a1-3)]Gal(b1-4)GlcNAc(b1-6)GalNAc
# Outline: as §1
# [5] = biological target: Fuc(a1-2)[GalNAc(a1-3)]Gal(b1-4)GlcNAc(b1-2)Man(a1-3)[Fuc(a1-2)[GalNAc(a1-3)]Gal(b1-4)GlcNAc(b1-2)Man(a1-6)]Man(b1-4)GlcNAc(b1-4)GlcNAc
# Outline: as §1
# [6] = biological target: Fuc(a1-3)[Gal(b1-4)]GlcNAc(b1-6)[Gal(b1-3)GlcNAc(b1-3)]Gal(b1-4)Glc
# Outline: as §1
# [7] = biological target: Fuc(a1-3)[Gal(b1-4)]GlcNAc6S
# Outline: as §1
# [8] = biological target: Gal(a1-3)Gal(b1-3)GlcNAc(b1-6)GalNAc
# Outline: as §1
# [9] = biological target: Gal(a1-3)[Gal(a1-4)]Gal(b1-4)GlcNAc
# Outline: as §1
# [10] = biological target: Gal(b1-3)GalNAc
# Outline: as §1
# [11] = biological target: Gal(b1-3)GlcNAc(b1-2)[Gal(b1-3)GlcNAc(b1-6)]Man(a1-6)[Gal(b1-3)GlcNAc(b1-2)Man(a1-3)]Man(b1-4)GlcNAc(b1-4)GlcNAc
# Outline: as §1
# [12] = biological target: Gal(b1-3)GlcNAc(b1-3)Gal(b1-4)Glc
# Outline: as §1
# [13] = biological target: Gal(b1-4)GlcNAc(b1-2)Man(a1-3)Man(b1-4)GlcNAc(b1-4)GlcNAc
# Outline: as §1
# [14] = biological target: Gal(b1-4)GlcNAc(b1-2)Man(a1-3)[GlcNAc(b1-4)][Gal(b1-4)GlcNAc(b1-2)Man(a1-6)]Man(b1-4)GlcNAc(b1-4)GlcNAc
# Outline: as §1
# [15] = biological target: Gal(b1-4)GlcNAc(b1-3)Gal(b1-4)GlcNAc(b1-3)Gal(b1-4)GlcNAc(b1-3)Gal(b1-4)GlcNAc(b1-2)Man(a1-3)[Gal(b1-4)GlcNAc(b1-3)Gal(b1-4)GlcNAc(b1-3)Gal(b1-4)GlcNAc(b1-3)Gal(b1-4)GlcNAc(b1-2)Man(a1-6)]Man(b1-4)GlcNAc(b1-4)GlcNAc
# Outline: as §1
# [16] = biological target: Gal(b1-4)GlcNAc(b1-3)Gal(b1-4)GlcNAc(b1-3)[Gal(b1-4)GlcNAc(b1-3)Gal(b1-4)GlcNAc(b1-6)]GalNAc
# Outline: as §1
# [17] = biological target: Gal3S(b1-4)[Fuc(a1-3)]Glc6S
# Outline: as §1
# [18] = biological target: GalNAc(b1-3)Gal(a1-6)Gal(b1-4)Glc
# Outline: as §1
# [19] = biological target: GalNAc3S(b1-4)GlcNAc
# Outline: as §1
# [20] = biological target: GlcA(b1-3)GlcNAc
# Outline: as §1
# [21] = biological target: GlcNAc(a1-3)Gal(b1-4)GlcNAc
# Outline: as §1
# [22] = biological target: GlcNAc(a1-4)Gal(b1-4)GlcNAc(b1-3)Gal(b1-4)[Fuc(a1-3)]GlcNAc(b1-3)Gal(b1-4)[Fuc(a1-3)]GlcNAc
# Outline: as §1
# [23] = biological target: GlcNAc(b1-2)[GlcNAc(b1-4)]Man(a1-3)[GlcNAc(b1-4)][GlcNAc(b1-2)[GlcNAc(b1-6)]Man(a1-6)]Man(b1-4)GlcNAc(b1-4)[Fuc(a1-6)]GlcNAc
# Outline: as §1
# [24] = biological target: GlcNAc(b1-3)Fuc
# Outline: as §1
# [25] = biological target: GlcNAc(b1-3)Gal(b1-3)GalNAc
# Outline: as §1
# [26] = biological target: GlcNAc(b1-3)Gal(b1-4)GlcNAc(b1-3)Gal(b1-4)GlcNAc(b1-3)GalNAc
# Outline: as §1
# [27] = biological target: GlcNAc(b1-4)GlcNAc
# Outline: as §1
# [28] = biological target: GlcNAc6S(b1-3)Gal(b1-4)GlcNAc
# Outline: as §1
# [29] = biological target: Man(b1-4)GlcNAc
# Outline: as §1
# [30] = biological target: Neu5Ac(a2-3)Gal(b1-3)GalNAc(b1-4)[Neu5Ac(a2-8)Neu5Ac(a2-3)]Gal(b1-4)Glc
# Outline: as §1
# [31] = biological target: Neu5Ac(a2-3)Gal(b1-3)[Neu5Ac(a2-6)]GlcNAc(b1-3)[Fuc(a1-3)[Gal(b1-4)]GlcNAc(b1-6)]Gal(b1-4)Glc
# Outline: as §1
# [32] = biological target: Neu5Ac(a2-3)Gal(b1-3)]Neu5Ac(a2-3)Gal(b1-4)]GlcNAc
# Outline: as §1
# [33] = biological target: Neu5Ac(a2-3)Gal(b1-4)[Fuc(a1-3)]GlcNAc(b1-3)Gal
# Outline: as §1
# [34] = biological target: Neu5Ac(a2-6)Gal(b1-4)GlcNAc(b1-2)Man(a1-6)[Gal(b1-4)GlcNAc(b1-2)Man(a1-3)]Man(b1-4)GlcNAc(b1-4)GlcNAc
# Outline: as §1
# [35] = biological target: Neu5Ac(a2-6)Gal(b1-4)GlcNAc(b1-2)Man(a1-6)[Man(a1-3)]Man(b1-4)GlcNAc(b1-4)GlcNAc
# Outline: as §1
# [36] = biological target: Neu5Ac(a2-6)Gal(b1-4)GlcNAc(b1-3)Gal(b1-4)GlcNAc(b1-3)Gal(b1-4)GlcNAc(b1-2)Man(a1-3)[Neu5Ac(a2-6)Gal(b1-4)GlcNAc(b1-3)Gal(b1-4)GlcNAc(b1-3)Gal(b1-4)GlcNAc(b1-2)Man(a1-6)]GalNAc
# Outline: as §1
# [37] = biological target: Neu5Ac(a2-8)Neu5Ac(a2-3)Gal(b1-4)Glc
# Outline: as §1
# [38] = biological target: Neu5Ac(a2-8)Neu5Ac(a2-3)Gal(b1-4)GlcNAc
# Outline: as §1
# [39] = biological target: Neu5Ac(a2-8)Neu5Ac(a2-8)Neu5Ac(a2-8)Neu5Ac(a2-3)[GalNAc(b1-4)]Gal(b1-4)Glc
# Outline: as §1
binder,measurement,setting,value
FGFR2-Fc (protein) MVNVTDAISSGDDEDDTDGAEDFVSENSNNKRAPYWTNTEKMEKRLHAVPAANTVKFRCPAGGNPMPTMRWLKNGKEFKQEHRIGGYKVRNQHWSLIMESVVPSDKGNYTCVVENEYGSINHTYHLDVVERSPHRPILQAGLPANASTVVGGDVEFVCKVYSDAQPHIQWIKHVEKNGSKYGPDGLPYLKVLKHSGINSSNAEVLALFNVTEADAGEYICKVSNYIGQANQSAWLTVLPKQQAPGREKEITASPDYLETRPLEQKLISEEDLAANDILDYKDDDDKV,glycan array binding signal (z-score),[1],0.252
same,glycan array binding signal (z-score),[2],-0.068
same,glycan array binding signal (z-score),[3],0.523
same,glycan array binding signal (z-score),[4],-0.635
same,glycan array binding signal (z-score),[5],0.034
same,glycan array binding signal (z-score),[6],-0.327
same,glycan array binding signal (z-score),[7],1.73
same,glycan array binding signal (z-score),[8],-0.722
same,glycan array binding signal (z-score),[9],0.989
same,glycan array binding signal (z-score),[10],0.236
same,glycan array binding signal (z-score),[11],0.991
same,glycan array binding signal (z-score),[12],-0.488
same,glycan array binding signal (z-score),[13],-0.054
same,glycan array binding signal (z-score),[14],-0.552
same,glycan array binding signal (z-score),[15],1.4
same,glycan array binding signal (z-score),[16],0.9
same,glycan array binding signal (z-score),[17],1.35
same,glycan array binding signal (z-score),[18],-0.126
same,glycan array binding signal (z-score),[19],-0.098
same,glycan array binding signal (z-score),[20],-0.356
same,glycan array binding signal (z-score),[21],22.2
same,glycan array binding signal (z-score),[22],1.49
same,glycan array binding signal (z-score),[23],0.045
same,glycan array binding signal (z-score),[24],0.448
same,glycan array binding signal (z-score),[25],-0.02
same,glycan array binding signal (z-score),[26],0.549
same,glycan array binding signal (z-score),[27],-0.264
same,glycan array binding signal (z-score),[28],0.175
same,glycan array binding signal (z-score),[29],0.038
same,glycan array binding signal (z-score),[30],-0.349
same,glycan array binding signal (z-score),[31],0.595
same,glycan array binding signal (z-score),[32],-0.115
same,glycan array binding signal (z-score),[33],1.09
same,glycan array binding signal (z-score),[34],0.258
same,glycan array binding signal (z-score),[35],-0.126
same,glycan array binding signal (z-score),[36],1.17
same,glycan array binding signal (z-score),[37],-0.492
same,glycan array binding signal (z-score),[38],-0.139
same,glycan array binding signal (z-score),[39],0.963
